High-throughput results: PubChem, several laboratories
ALR inh: inhibitors of human sulfhydryl oxidase ALR | P55789 | purified ALR, DTT oxidation, H2O2 HRP-luminol luminescence | inhibition, % (concentration not given with the values) | 290,000 tested, 3.8% active | AID 485317;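 active means mean replicate inhibition above about 79%, with every replicate also reaching it, limit read from the data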
PABP polyA inh: PABP-poly(A) binding inhibition; P11940; PABP-poly(A) RNA binding, fluorescence polarization; inhibition, % at 35 µM; 290,000 tested, 1% active;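 further: calls also rest on retests at 20 µM and on dose response follow-up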
Target sequence (P11940 whole entry, looked up): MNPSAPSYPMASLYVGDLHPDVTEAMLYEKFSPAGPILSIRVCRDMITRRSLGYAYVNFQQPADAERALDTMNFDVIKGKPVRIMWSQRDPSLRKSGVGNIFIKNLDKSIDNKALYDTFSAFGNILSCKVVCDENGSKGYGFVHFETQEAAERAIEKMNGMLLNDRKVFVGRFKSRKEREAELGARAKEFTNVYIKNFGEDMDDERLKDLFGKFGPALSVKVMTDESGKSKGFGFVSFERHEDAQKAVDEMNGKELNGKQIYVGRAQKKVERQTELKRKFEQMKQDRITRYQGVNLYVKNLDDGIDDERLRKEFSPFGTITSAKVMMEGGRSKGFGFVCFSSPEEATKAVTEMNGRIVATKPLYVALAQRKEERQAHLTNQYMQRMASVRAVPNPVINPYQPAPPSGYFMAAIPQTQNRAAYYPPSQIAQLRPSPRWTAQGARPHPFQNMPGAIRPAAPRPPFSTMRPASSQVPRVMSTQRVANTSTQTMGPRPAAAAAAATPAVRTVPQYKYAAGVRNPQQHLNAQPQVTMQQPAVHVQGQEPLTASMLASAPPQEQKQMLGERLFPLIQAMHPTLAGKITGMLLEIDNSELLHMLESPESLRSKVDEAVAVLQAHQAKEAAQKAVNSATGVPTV
Efflux pump mplx: inhibitors of Candida antifungal efflux pumps expressed in yeast. S. cerevisiae Candida pump triplex, Nile Red efflux. inhibition, % at 10 µM. 330,000 tested, 0.44% active. AID 485275;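 active means plate passing quality check with inhibition over a set limit, or well fluorescence over plate mean plus 4 SD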;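 further: Nile Red retained in pooled yeast measured as flow cytometry median fluorescence; higher means more Nile Red kept so more efflux inhibition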
PABP1 MLLE inh: blocks PAM2 peptide binding to the PABP1 MLLE domain; 360,000 tested, 0.36% active; inhibition, % at 20 µM; AID 588489; GST-MLLE / FITC-PAM2 fluorescence polarization; in the data active means inhibition above about 35%, passing the limit was not always enough
SUMO HTRF inh: SUMOylation inhibition; HTRF SUMOylation assay, SAE1/SAE2 + UBC9, in vitro; inhibition, % at 35 µM; P63279; 290,000 tested, 0.36% active; in the data active means inhibition above about 50%, passing the limit was not always enough
eIF4H inh: inhibitors of RNA binding by human eIF4H; Q15056; eIF4H fluorescence polarization binding assay; inhibition, % at 35 µM; 290,000 tested, 0.94% active; AID 2012;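 further: calls also rest on retests at 20 µM and on dose response follow-up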
Numbers stand for hits. Shown are actives, neighbours in structure and some others; about 4.7% of the full set was active somewhere. Unless noted, how the calls were made is not given here.

For Cc1cc(SCC(=O)N(C)CC(=O)Nc2ccc(F)cc2)nc2ccccc12 the results were ALR inh inactive, PABP polyA inh inactive, Efflux pump mplx inactive, PABP1 MLLE inh inactive, SUMO HTRF inh inactive and eIF4H inh inactive.
Screening CSc1nc(SCCO)c2sc3nc(-c4ccco4)c4c(c3c2n1)CC(C)(C)OC4 returned PABP polyA inh 59, PABP1 MLLE inh inactive, SUMO HTRF inh inactive and eIF4H inh inactive.
`CC(C)NCc1cccc([N+](=O)[O-])c1` gave ALR inh inactive, PABP polyA inh inactive, Efflux pump mplx inactive, PABP1 MLLE inh inactive, SUMO HTRF inh inactive and eIF4H inh inactive.
Screening COc1cccc(NC(=O)N2CCN(c3cccc(C)c3)C(C)C2)c1 (stereo not given) returned ALR inh 98.5, PABP polyA inh inactive, Efflux pump mplx inactive, PABP1 MLLE inh inactive, SUMO HTRF inh inactive and eIF4H inh inactive.
Screening N#C/C(=C\c1ccc[nH]1)C(=O)Nc1ccccc1[N+](=O)[O-] returned ALR inh inactive, PABP polyA inh 56.9, Efflux pump mplx inactive, PABP1 MLLE inh inactive, SUMO HTRF inh inactive and eIF4H inh 78.6.
COc1ccc2oc(=O)c(/C(N)=N/NC(=O)c3ccncc3)cc2c1 was read as ALR inh inactive, PABP polyA inh inconclusive, Efflux pump mplx inactive, PABP1 MLLE inh inactive, SUMO HTRF inh inactive and eIF4H inh inactive.
`O=C(NNc1ccc(-c2csnn2)cc1)c1cc(Cl)cc(Cl)c1` gave ALR inh inactive, PABP polyA inh inactive, Efflux pump mplx inactive, PABP1 MLLE inh inactive, SUMO HTRF inh inactive and eIF4H inh inactive.
CN(C)CCCN1c2ccccc2Sc2ccc3ccccc3c21 was read as PABP1 MLLE inh inactive.
CC(=O)c1ccc2c(c1)C1C=CCC1C(C(=O)O)N2 (stereo not given) was read as PABP polyA inh 89.4, PABP1 MLLE inh inactive, SUMO HTRF inh 78.3 and eIF4H inh 101.1.
For COc1ccccc1C1Nc2ccccc2NC2=C1C(=O)CC(C)(C)C2 (stereo not given) the results were ALR inh 99, PABP polyA inh inactive, Efflux pump mplx inactive, PABP1 MLLE inh inactive, SUMO HTRF inh inactive and eIF4H inh inactive.
Screening Cc1nc2cc(C(=O)N3c4ccccc4CC3C)ccc2s1 (stereo not given) returned ALR inh inactive, PABP polyA inh inactive, Efflux pump mplx inactive, PABP1 MLLE inh inactive, SUMO HTRF inh inactive and eIF4H inh inactive.
`Cc1cc(-c2csc(NC(=O)c3cc4ccccc4o3)n2)c(C)n1C` gave ALR inh inactive, PABP polyA inh 11.5, Efflux pump mplx inactive, PABP1 MLLE inh inactive, SUMO HTRF inh inactive and eIF4H inh 98.3.
For Cc1ccc(-c2nc(CN3CCN(C(=O)C4CCCO4)CC3)cs2)cc1 (stereo not given) the results were ALR inh 98.7, PABP polyA inh inactive, Efflux pump mplx inactive, PABP1 MLLE inh inactive, SUMO HTRF inh inactive and eIF4H inh inactive.
For [O-][n+]1c2ccccc2[n+]([O-])c2cc(O)ccc21 the results were ALR inh inactive, PABP polyA inh 78, Efflux pump mplx inactive, PABP1 MLLE inh inactive, SUMO HTRF inh inactive and eIF4H inh 106.
`CCN(CC)c1ccc(NC(=O)CSc2ccsc2[N+](=O)[O-])c(C)c1` gave ALR inh 93, PABP polyA inh 12, Efflux pump mplx inactive, PABP1 MLLE inh inactive, SUMO HTRF inh inactive and eIF4H inh inconclusive.
`COC(=O)Cn1c2c(c3cc(C)ccc31)CCCC2` gave ALR inh inactive, PABP polyA inh inactive, Efflux pump mplx inactive, PABP1 MLLE inh inactive, SUMO HTRF inh inactive and eIF4H inh inactive.
Screening O=c1[nH]nnc2c1ncn2C1OC(CO)C(O)C1O (stereo not given) returned PABP1 MLLE inh inactive.
For CC(=O)c1ccc(S(=O)(=O)N(C)CC(=O)NCc2ccco2)cc1 the results were ALR inh inactive, Efflux pump mplx inactive and PABP1 MLLE inh inactive.
`Cc1ccc(NC(=S)NNc2ccc([N+](=O)[O-])cc2S(=O)(=O)Nc2ccccc2C(=O)O)cc1C` gave PABP polyA inh inactive, Efflux pump mplx inactive, PABP1 MLLE inh inactive, SUMO HTRF inh inactive and eIF4H inh inactive.
`CC[C@H](C)Cc1cn([C@@H](CCCCNC(=O)OC(C)(C)C)C(=O)NCCCCCCCCCCC(=O)N2CCN(C(=O)OC(C)(C)C)CC2)nn1` gave ALR inh inactive, Efflux pump mplx inactive and PABP1 MLLE inh inactive.
`COc1ccccc1C(=O)NC(CCSC)C(=O)NC1CCCCCC1` (stereo not given) gave ALR inh inactive, PABP polyA inh active, Efflux pump mplx inactive, PABP1 MLLE inh inactive, SUMO HTRF inh inactive and eIF4H inh inactive.
COc1ccccc1N1CCN(C(=O)CCS(=O)(=O)c2ccc3c(c2)oc(=O)n3C)CC1 was read as ALR inh 88, PABP polyA inh inactive, Efflux pump mplx inactive, PABP1 MLLE inh inactive, SUMO HTRF inh inactive and eIF4H inh inactive.
Screening CSCCC(NC(=O)c1ccco1)C(=O)NCc1ccc2c(c1)OCO2 (stereo not given) returned PABP1 MLLE inh inactive.
CCOC(=O)N1CCN=C1SCc1ccc(C(F)(F)F)cc1 was read as ALR inh inactive, PABP polyA inh inactive, Efflux pump mplx inactive, PABP1 MLLE inh inactive, SUMO HTRF inh inactive and eIF4H inh inactive.
CCn1cnc2cc(NCc3ccc(Cl)cc3)ccc21 was read as ALR inh inactive, PABP polyA inh inactive, Efflux pump mplx inactive, PABP1 MLLE inh inactive, SUMO HTRF inh inactive and eIF4H inh inactive.
CCOC(=O)C1(C)CCN1C(=O)CSc1ccccc1 (stereo not given) was read as PABP1 MLLE inh inactive.
Screening CC1CC(C)CN(C(=O)CNS(=O)(=O)c2ccc(Br)s2)C1 (stereo not given) returned PABP polyA inh inactive, Efflux pump mplx inactive, PABP1 MLLE inh inactive, SUMO HTRF inh inactive and eIF4H inh inactive.
For Cn1nnc(NC(=S)NC(=O)c2cccc3c(Cl)cccc23)n1 the results were ALR inh inactive, PABP polyA inh inactive, Efflux pump mplx inactive, PABP1 MLLE inh inactive, SUMO HTRF inh inactive and eIF4H inh inactive.
CSc1ncccc1C(=O)N1CCN(S(=O)(=O)c2ccc3c(c2)OCCO3)CC1 was read as ALR inh inactive, Efflux pump mplx inactive and PABP1 MLLE inh inactive.
C=CCN1C(=O)CSC1=Nc1ccc(NC(C)=O)cc1 was read as ALR inh inactive, PABP polyA inh inactive, Efflux pump mplx inactive, PABP1 MLLE inh inactive, SUMO HTRF inh inactive and eIF4H inh inactive.
For COc1cccc(N2CCN(c3c4c(nc5ncnn35)CCC4)CC2)c1 the results were ALR inh 98, PABP polyA inh inactive, Efflux pump mplx inactive, PABP1 MLLE inh inactive, SUMO HTRF inh inactive and eIF4H inh inactive.
`CCCCC(=O)Nc1ccccc1C(=O)OCC(=O)c1ccc2c(c1)OCCO2` gave ALR inh inactive, PABP polyA inh inactive, Efflux pump mplx inactive, PABP1 MLLE inh inactive, SUMO HTRF inh inactive and eIF4H inh inactive.
